Results reported in PubChem BioAssay AID1159580 (chemical genetic matrix, 2015).
Hit rate of the full screen: of about 5,500 compounds, about 2,000 (36%) were called active. Inconclusive results (about 18%) are left out. No stated cut-off is given here; in the data, active means normalized growth mostly below about 0.91 (no sharp cut-off); inconclusive means no clear call, values can overlap the other calls; inactive means mostly above about 0.92. This is one part of the list.

Experiment: chemical genetic growth profiling, strain panel (AID 1159580);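 further: tested at 20 µM; growth read once vehicle control cultures reached saturation at 30 °C; 1 = growth at the plate median or of vehicle wells; lower values mean less growth of the strain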
Settings: growth OD

Measured: normalized growth

Cc1cc(=O)n(-c2ccccc2)n1C
inactive: S. cerevisiae deletion strains, locus YJR066W, strain TOR1, active compounds read low 0.984 | S. cerevisiae deletion strains, locus YJR075W, strain HOC1, active compounds read low 1 | S. cerevisiae deletion strains, locus YKL009W, strain mrt4, active compounds read low 1 | S. cerevisiae deletion strains, locus YKL068W, active compounds read low 1 | S. cerevisiae deletion strains, locus YKL085W, strain MDH1 (second series), active compounds read low 0.987 | S. cerevisiae deletion strains, locus YKL085W, strain MDH1, active compounds read low 0.987 | S. cerevisiae deletion strains, locus YKL160W, strain elf1, active compounds read low 0.936 | S. cerevisiae deletion strains, locus YKR001C, strain vps1, active compounds read low 1.02 | S. cerevisiae deletion strains, locus YKR026C, strain gcn3, active compounds read low 1 | S. cerevisiae deletion strains, locus YKR091W, strain srl3, active compounds read low 0.99 | S. cerevisiae deletion strains, locus YLL001W, strain dnm1, active compounds read low 0.921 | S. cerevisiae deletion strains, locus YLL026W, active compounds read low 1 | S. cerevisiae deletion strains, locus YLL041C, strain sdh2, active compounds read low 0.991 | S. cerevisiae deletion strains, locus YLR027C, strain aat2, active compounds read low 1 | S. cerevisiae deletion strains, locus YLR039C, strain RIC1, active compounds read low 1.04 | S. cerevisiae deletion strains, locus YLR058C, strain SHM2, active compounds read low 1 | S. cerevisiae deletion strains, locus YLR102C, strain apc9, active compounds read low 0.991 | S. cerevisiae deletion strains, locus YLR113W, strain HOG1, active compounds read low 0.981 | S. cerevisiae deletion strains, locus YLR221C, strain rsa3, active compounds read low 0.976 | S. cerevisiae deletion strains, locus YLR258W, strain gsy2, active compounds read low 1.07 | S. cerevisiae deletion strains, locus YLR262C, strain YPT6 (second series), active compounds read low 0.967 | S. cerevisiae deletion strains, locus YLR262C, strain YPT6, active compounds read low 1.07 | S. cerevisiae deletion strains, locus YLR268W, strain sec22, active compounds read low 0.992 | S. cerevisiae deletion strains, locus YLR320W, strain mms22, active compounds read low 0.96 | S. cerevisiae deletion strains, locus YLR330W, strain CHS5, active compounds read low 1.01 | S. cerevisiae deletion strains, locus YLR342W, strain FKS1 (second series), active compounds read low 1.02 | S. cerevisiae deletion strains, locus YLR342W, strain FKS1, active compounds read low 0.99 | S. cerevisiae deletion strains, locus YLR357W, strain rsc2, active compounds read low 0.988 | S. cerevisiae deletion strains, locus YLR370C, strain arc18, active compounds read low 0.991 | S. cerevisiae deletion strains, locus YLR371W, strain rom2, active compounds read low 0.987 | S. cerevisiae deletion strains, locus YLR384C, strain iki3, active compounds read low 1 | S. cerevisiae deletion strains, locus YLR418C, strain cdc73, active compounds read low 0.995 | S. cerevisiae deletion strains, locus YML016C, strain PPZ1, active compounds read low 1.01 | S. cerevisiae deletion strains, locus YML032C, strain rad52, active compounds read low 0.993 | S. cerevisiae deletion strains, locus YML120C, strain ndi1, active compounds read low 0.97 | S. cerevisiae deletion strains, locus YML124C, strain tub3, active compounds read low 0.984 | S. cerevisiae deletion strains, locus YMR058W, strain fet3, active compounds read low 0.99 | S. cerevisiae deletion strains, locus YMR078C, strain ctf18, active compounds read low 0.975 | S. cerevisiae deletion strains, locus YMR125W, strain sto1, active compounds read low 0.935 | S. cerevisiae deletion strains, locus YMR129W, active compounds read low 0.998 | S. cerevisiae deletion strains, locus YMR205C, strain PFK2, active compounds read low 0.946 | S. cerevisiae deletion strains, locus YMR223W, strain ubp8, active compounds read low 0.99 | S. cerevisiae deletion strains, locus YMR231W, strain pep5, active compounds read low 0.997 | S. cerevisiae deletion strains, locus YMR307W, strain GAS1, active compounds read low 1.09 | S. cerevisiae deletion strains, locus YNL067W, strain RPL9B, active compounds read low 0.995 | S. cerevisiae deletion strains, locus YNL071W, strain lat1, active compounds read low 0.992 | S. cerevisiae deletion strains, locus YNL128W, strain TEP1, active compounds read low 1.01 | S. cerevisiae deletion strains, locus YNL153C, strain GIM3, active compounds read low 0.991 | S. cerevisiae deletion strains, locus YNL183C, strain NPR1, active compounds read low 0.987 | S. cerevisiae deletion strains, locus YNL209W, strain ssb2, active compounds read low 0.994 | S. cerevisiae deletion strains, locus YNL233W, strain BNI4, active compounds read low 0.989 | S. cerevisiae deletion strains, locus YNL248C, strain rpa49, active compounds read low 0.952 | S. cerevisiae deletion strains, locus YNL250W, strain rad50, active compounds read low 1 | S. cerevisiae deletion strains, locus YNL271C, strain bni1, active compounds read low 0.989 | S. cerevisiae deletion strains, locus YNL298W, strain CLA4, active compounds read low 1.01 | S. cerevisiae deletion strains, locus YNL307C, strain MCK1, active compounds read low 0.991 | S. cerevisiae deletion strains, locus YNL322C, strain KRE1 (second series), active compounds read low 0.991 | S. cerevisiae deletion strains, locus YNR049C, strain mso1, active compounds read low 1 | S. cerevisiae deletion strains, locus YNR052C, strain pop2, active compounds read low 0.982 | S. cerevisiae deletion strains, locus YOL006C, strain TOP1, active compounds read low 0.961 | S. cerevisiae deletion strains, locus YOL012C, strain htz1 1.68 | S. cerevisiae deletion strains, locus YOL147C, strain pex11, active compounds read low 0.989 | S. cerevisiae deletion strains, locus YOR001W, strain rrp6, active compounds read low 1.05 | S. cerevisiae deletion strains, locus YOR061W, strain CKA2, active compounds read low 1.02 | S. cerevisiae deletion strains, locus YOR069W, strain VPS5, active compounds read low 1.01 | S. cerevisiae deletion strains, locus YOR070C, strain gyp1, active compounds read low 0.999 | S. cerevisiae deletion strains, locus YOR080W, strain dia2, active compounds read low 0.999 | S. cerevisiae deletion strains, locus YOR083W, strain WHI5, active compounds read low 0.949 | S. cerevisiae deletion strains, locus YOR106W, strain vam3, active compounds read low 0.957 | S. cerevisiae deletion strains, locus YOR136W, strain idh2, active compounds read low 0.986 | S. cerevisiae deletion strains, locus YOR144C, strain elg1, active compounds read low 0.995 | S. cerevisiae deletion strains, locus YOR184W, strain ser1, active compounds read low 1.01 | S. cerevisiae deletion strains, locus YOR231W, strain MKK1, active compounds read low 1.04 | S. cerevisiae deletion strains, locus YOR265W, strain rbl2, active compounds read low 0.994 | S. cerevisiae deletion strains, locus YOR270C, strain vph1, active compounds read low 0.964 | S. cerevisiae deletion strains, locus YOR290C, strain snf2, active compounds read low 0.945 | S. cerevisiae deletion strains, locus YOR316C, strain cot1, active compounds read low 0.985 | S. cerevisiae deletion strains, locus YPL051W, strain arl3, active compounds read low 0.98 | S. cerevisiae deletion strains, locus YPL078C, strain atp4, active compounds read low 0.936 | S. cerevisiae deletion strains, locus YPL106C, strain sse1, active compounds read low 0.981 | S. cerevisiae deletion strains, locus YPL240C, strain hsp82, active compounds read low 1.01 | S. cerevisiae deletion strains, locus YPL256C, strain CLN2, active compounds read low 0.999 | S. cerevisiae deletion strains, locus YPR119W, strain clb2, active compounds read low 0.982 | S. cerevisiae deletion strains, locus YPR141C, strain kar3, active compounds read low 0.995 | S. cerevisiae deletion strains, locus YPR163C, strain tif3, active compounds read low 0.992 | S. cerevisiae deletion strains, locus YPR167C, strain met16, active compounds read low 0.984 | S. cerevisiae deletion strains, strain wtn01, active compounds read low 0.979 | S. cerevisiae strains, strain wild type, active compounds read low 1.01
